The results in this text go back to PubChem BioAssay (NCI).

Structures are written as SMILES. About 83,000 compounds went through this panel and 20% of them were active in at least one assay; those are over-represented in the sample as a whole.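 How to read the values: 0–100, growth inhibition (40 = 60% inhibited); 0, no net growth; -100 to 0, cell death (-40 = 40% of starting cells died; -100 = all dead).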 A number with no mark means an inactive call. The source made the active and inactive calls. How the source made its calls: active means growth percent below 10; inactive means the rest.

For the assay, the system named is HOP-92 NSCLC. Nature of the assay: NCI-60 one-dose screen, 48 h (100 = growth as untreated, 0 = no growth, -100 = all killed). As to conditions: 10 µM unless noted.
Regarding `COc1cc(-c2nn(-c3ccccc3)cc2-c2ccnc(NCCNS(=O)(=O)c3ccc(Cl)cc3)n2)ccc1Cl`, the growth was 48.8%.
For the compound `COc1cccc(-c2nc3sccn3c2-c2ccnc(NCCNS(=O)(=O)c3cccc(Cl)c3)c2)c1`, the growth is 37.2%.
For `O=C1N=c2cc3c(cc2=C/C1=C/c1sc(=S)n(CCc2ccc(O)cc2)c1O)OCCO3` the value was 56.7%; for `COc1ccc(OC)c2c1[nH]c(=O)c1c3ncccc3cn21`, 57.4%.
The same measure for `O=S(=O)(Nc1cccc(Cl)c1)c1ccc(-c2cnc(C3CC3)o2)cc1`: 20.5%.
The same measure for `COc1ccc(NC(=O)CSc2nc(C)c(C(C)=O)n2-c2ccc(Cl)cc2)cc1`: 106%; for `Cc1cc(/C=C\c2ccc3ccccc3[n+]2C)c(O)c2ncccc12`: 19.4%; for `CN(C)c1ccc(-c2ccc3[nH]c(=O)nc(-c4ccccc4)c3c2)cn1`: 59.1%.
As for `O=C(c1ccccc1)N1N=C(c2ccccc2)CC1c1nnc2n(Cc3ccccc3)c(=O)c3c4c(sc3n12)CCCC4` (stereo not drawn), the growth was 95.3%.
With `N#Cc1c(N)nc2c(C#N)c(NC(=O)c3ccccc3)nn2c1-c1ccccc1`, the growth is 82.5%.
As for `COc1ccc(-c2nc3ccc4[nH]ncc4c3c3c2CCCC3)cc1B(O)O`, the growth is 49.8%.
For `C(=N\Nc1ncc(-c2cc3cc4c(cc3o2)OCO4)s1)/c1ccco1` the value was 63.2%; for `Cn1c(-c2c(N)n(Cc3cccnc3)c3nc(C#N)c(C#N)nc23)nc2ccccc21`, 2.81% (active).
The same measure for `C[n+]1cccc(CC(=O)NO)c1`: 82.5%; for `C=CCSc1nc2ccccc2cc1/C=N/O`: 58.2%; for `O=C(CCCCCCN1CC(=O)N2[C@@H](c3ccccc3Cl)c3[nH]c4ccccc4c3C[C@H]2C1=O)NO`: -6.12% (active).
For `CCCCCCCOc1c(OC)cc(C2CC(=O)Nc3c2c(C)nn3-c2nc3ccccc3[nH]2)cc1OC` (stereo not drawn) the value was -8.34% (active).
For `COC(=O)c1c2c(c[n+]([O-])c1C)C(=O)C=CC2=O`, the growth is 70.8%.
For `COc1cccc(-c2nn(-c3ccccc3)cc2-c2ccnc(NCCCNC(=O)Nc3ccc(Cl)c(Cl)c3)c2)c1` the value was -11.7% (active); for `Cc1ccc(NS(=O)(=O)c2ccc3c(c2)C2OCCC2C(c2ccc(C(=O)C(C)C)cc2)N3)cc1C` (stereo not drawn), 74%; for `Cc1cc(NCc2cc(Nc3ccnc4cc(Cl)ccc34)ccc2F)nc(N2CCSCC2)n1`, 37.7%.
The same measure for `O=C(/C=C/c1ccc(Cl)nc1)c1ccc(Cl)cc1Cl`: 110%; for `CCN(CC)CCCC(C)Nc1c2ccc(Cl)cc2nc2ccc(O)cc12` (stereo not drawn): 50.3%.
For `CCCCCCCC/C=C\CCCCCCCCOc1ccccc1CC(=O)NCC[N+](C)(C)C` the value was 61.3%.
Regarding `Cc1cc(NCc2cc(Nc3ccnc4cc(Cl)ccc34)ccc2F)nc(N2CCCC2)n1`, the growth was 41.3%.
For `COc1ccc(C(=O)COc2ccc(/C=C3\Oc4ccccc4C3=O)cc2)cc1` the value was 75.8%; for `Cn1c2c(c3ccc(Cl)c(Cl)c31)C(C#N)C1(CCNCC1)NC2=O` (stereo not drawn), 21.9%.
On to `N#Cc1c(-c2ccccn2)[nH]c(=S)[nH]c1=O`, for which the growth is 93.6%.
For the compound `Oc1c(CN2CCCC2)cc(COCc2ccc(Br)cc2)c2cccnc12`, the growth is 27.6%.
The same measure for `COc1ccc(N2CCN(c3nc(-c4cc(OC)c(OC)c(OC)c4)nc4ccccc34)CC2)cc1`: 56.6%; for `Nc1n[nH]c(-c2cc(Cl)ccc2O)c1-c1ccccc1`: 73.1%.
For `Cc1ccc(-c2cc(-c3ccccc3C)[nH]c(=O)c2C#N)s1` the value was 54%.
The same measure for `O=C(COc1ccc(/C=C2\Oc3ccccc3C2=O)cc1)c1ccc(Cl)cc1`: 88%; for `O=C1CCC2=C3C4CCCCC4C(=O)C4CCCC(OC2C1)C34` (stereo not drawn): -2.29% (active); for `O=C(Nc1ccccc1Cl)Oc1ccc(-c2ccccc2)cc1`: 94.4%.
In the case of `N#C/C(=C\c1ccc(-c2ccccc2F)o1)c1nc(-c2ccco2)cs1`, the growth is 85.7%.
The same measure for `O=[N+]([O-])c1ccc(Sc2cccc[n+]2[O-])c2nonc12`: 96.4%; for `COc1cccc(C(=O)NCCNc2cc(-c3cn(-c4ccccc4)nc3-c3cccc(OC)c3)ccn2)c1`: 46.2%.
